# Hits are enriched below; roughly 3.4% of the tested compounds scored in any of these assays.
# PG9 binder: binders of HIV-1 gp120 antibody PG9, primary screen, biochemical, TR-FRET | TR-FRET gp120-PG9 antibody binding | 0.43% of 360,000 active | HIV-1 gp120 / PG9 antibody interaction | inhibition, % at 6.7 µM; in the data active = inhibition above about 8.5%
# HSF1 inhib: HSF1 inhibitors in luciferase reporter cells, primary screen, cell-based, NIH3T3, luminescence. NIH3T3-HGL HSE-luciferase, MG132-induced, luminescence 8 h; active compounds read low. activity change, negative = inhibition, % at 7.5 µM (by protocol). 0.77% of 300,000 active;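 active = more than half of replicate wells show activity change below -50%, luminescence cut by over half; inconclusive = some wells, but at most half, below -50%; inactive = no replicate well below -50%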;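 note: luciferase reports HSF-1 transcriptional activity via heat shock element; 0% = median of DMSO wells and -100% = zero luminescence signal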
# GAA850 FXN act: FXN promoter activators, primary screen, cell-based, luciferase luminescence, HEK293 lucGAA850. HEK293 lucGAA850 FXN promoter luciferase reporter, 24 h; percent of 10 µM SAHA response. activation, % at 6 µM. 0.56% of 360,000 active. AID 540364, 2011;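 active = activation above the average of all compounds screened plus 3 SD, cutoff fixed separately per campaign, cut at about 7.5% in these data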;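 note: 0% = DMSO wells and 100% = 10 µM SAHA wells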
# SMARCA2 activ: SMARCA2 (BRM) function activators, primary screen, cell-based, luminescence, high throughput; MG213 cells, MMTV-luciferase reporter, dexamethasone, overnight; activation, % at 9.1 µM; 1% of 370,000 active; in the data active = activation above about 7.8%;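 note: 0% = vehicle wells and 100% = reference activator wells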
# AI-2 QS mod: Vibrio harveyi AI-2 quorum sensing modulators, primary screen, JMH597 strain, luminescence/OD600 ratio. activity change, % at 7.5 µM. 0.4% of 300,000 active. Vibrio harveyi JMH597 AI-2 luminescence/OD600 ratio, 9 h; active compounds read low; strain lacks LuxN and CqsS sensors; 0 = neutral-control median. AID 2094, 2009; in the data active = activity change below about -75%, passing the limit was not always enough; inconclusive = no clear call, values can overlap the other calls;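 note: luminescence divided by OD600 gain over 9 h not by final OD600 alone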
# HSP90 refold inh: HSP90 inhibitors, primary screen, cell lysate, luminescence | Heat shock protein HSP 90 (rabbit reticulocyte lysate; luciferase refolding) | Rabbit reticulocyte lysate, luciferase refolding luminescence, 3 h | inhibition, % at 5.6 µM | 0.91% of 290,000 active | AID 1789, 2009;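 active = inhibition above the screen-wide mean plus 3 SD, computed separately per campaign, cut at about 16% in these data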;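 note: 0% = DMSO wells and 100% = 60 µM geldanamycin wells; inhibitors lower the luminescence because luciferase stays unfolded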
# HSP90 inh confirm: HSP90 inhibitors, confirmation, cell lysate, luminescence. shares compounds with HSP90 refold inh. rabbit reticulocyte lysate, luciferase refolding luminescence, 3 h. inhibition, % at 5.9 µM. 64% of 2,300 active; in the data active = inhibition above about 18%;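 note: 0% = vehicle wells and 100% = reference inhibitor wells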
# luciferase ctr: firefly luciferase inhibitors, HSP90 counter-screen, confirmation, artefact control for HSP90 inhibitor project, biochemical, luminescence, triplicate; shares compounds with HSP90 refold inh; purified native firefly luciferase; inhibition, % at 5.9 µM; 48% of 2,300 active; AID 1847, 2009;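 active = inhibition above the mean inhibition of all tested sample wells plus 3 SD, cut at about 10% in these data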;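 note: 0% = DMSO with luciferase and 100% = wells lacking luciferase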
# Target sequence (P08659 whole entry, looked up): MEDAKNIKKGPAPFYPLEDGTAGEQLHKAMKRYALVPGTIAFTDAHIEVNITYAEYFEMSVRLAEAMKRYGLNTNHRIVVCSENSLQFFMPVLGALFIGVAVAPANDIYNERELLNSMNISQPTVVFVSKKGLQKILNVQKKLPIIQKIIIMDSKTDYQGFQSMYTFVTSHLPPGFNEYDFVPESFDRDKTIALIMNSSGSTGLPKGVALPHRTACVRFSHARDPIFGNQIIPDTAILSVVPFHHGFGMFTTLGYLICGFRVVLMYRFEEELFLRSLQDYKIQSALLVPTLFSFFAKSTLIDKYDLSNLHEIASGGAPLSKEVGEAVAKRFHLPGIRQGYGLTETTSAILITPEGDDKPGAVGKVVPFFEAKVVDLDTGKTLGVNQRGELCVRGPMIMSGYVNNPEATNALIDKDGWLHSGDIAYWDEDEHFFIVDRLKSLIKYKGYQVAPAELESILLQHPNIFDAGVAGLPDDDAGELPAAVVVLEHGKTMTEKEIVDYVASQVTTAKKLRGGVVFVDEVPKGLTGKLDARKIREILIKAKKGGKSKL
# * hit, by the source's call; ? = inconclusive; . = no result given.
SMILES,PG9 binder,HSF1 inhib,GAA850 FXN act,SMARCA2 activ,AI-2 QS mod,HSP90 refold inh,HSP90 inh confirm,luciferase ctr
CCC(=O)NC1=C(Cl)C(=O)C(NC(=O)CC)=C(Cl)C1=O,-1,.,0,8.6*,.,30*,12,75*
CCC(=O)N(C)/C=C1\Sc2ccccc2C1=O,-4,-5,2,0,5,26*,-10,-25
COc1ccc(NC(=O)CCCNS(=O)(=O)c2ccc3[nH]c(=O)oc3c2)cc1OC,.,.,.,-2,.,.,.,.
C=C1CCN([C@@H](CC(C)C)C(=O)NCc2ccccc2)S(=O)(=O)c2ccccc21,-1,4,1,1,32,.,.,.
CC(=O)NS(=O)(=O)c1ccc(NC(=O)c2ccc(Cl)cc2[N+](=O)[O-])cc1,1,3,2,-1,22,2,.,.
CN(C)c1ccc(/C=C/c2nc3ccccc3c(=O)[nH]2)cc1,-2,-24,1,6,5,59*,76*,73*
CCN(c1ccccc1)c1cc2ccccc2c(=O)[nH]1,0,-3,2,-1,15,41*,9,-4
Cc1nc(SCc2cccc(C(=O)O)c2)nc2c1CCCC2,2,-27,-7,-8,-1,18*,47*,18*
O=C(CSc1ccccc1C(=O)O)c1ccccc1,-1,9,2,0,35,-3,.,.
O=C(Nc1ccccc1)Nc1ccc(C(=O)N2CCCC2)cc1,-1,13,4,2,13,22*,43*,20*
CC1CCN(C2=NC(=O)/C(=C/c3cccc(O)c3)S2)CC1,-2,14,0,1,19,-4,.,.
N#Cc1cc2ccc(N3CCOCC3)cc2cc1C#N,0,.,1,-3,14,18*,-1,-11
COC(=O)[C@]12C[C@H](CC(=O)NCc3cccc(C(F)(F)F)c3)C(=O)N(CCc3ccc(OC)c(OC)c3)C1=C[C@H](COCc1ccccc1)O[C@@H]2C,.,.,.,2,.,.,.,.
COc1ccccc1CCn1cnc(-c2cccc(F)c2)c1C(C)C,0,.,.,-7,.,.,.,.
CC(=O)c1cc(-c2ccccc2)n(CC(=O)NCc2ccc(F)cc2)c1C,.,.,.,-6,.,.,.,.
Cc1nc2ncnn2c(C)c1CCC(=O)N1CCN(c2ccccn2)CC1,-1,-3,1,0,3,1,.,.
Cc1ccc(S(=O)(=O)NN2CCCCCC2)cc1,0,.,0,-1,.,.,.,.
COC(=O)C1=C(C)N(C)C(=NCC2CC2)NC1c1cccc(C(F)(F)F)c1 (stereo unspecified),2,.,.,-6,.,.,.,.
Cn1c(=O)[nH]c(=O)c2c1nc(Br)n2CC(O)COCc1ccccc1 (stereo unspecified),1,0,0,0,9,17*,0,-1
CCOc1ccc(-c2cn3ccccc3n2)cc1,-2,.,2,5,7,27*,64*,47*
CCCOc1ccc(/C=N/Nc2ccc(C(=O)O)cc2)c(OCCC)c1,-2,-56*,0,0,39,29*,44*,48*
CC1CCN(S(=O)(=O)c2ccc3c(c2)N(CC(=O)NCCN2C(C)CCCC2C)C(=O)CS3)CC1 (stereo unspecified),0,1,-2,-3,36,21*,-7,-12
O=C(N[C@@H]1CC[C@H]2SC[C@H](C(=O)O)N2C1=O)OCC1c2ccccc2-c2ccccc21,.,.,.,-3,.,.,.,.
COC(=O)C[C@@H]1CC[C@H]2[C@H](COc3ccc(NC(=O)Nc4ccc(Cl)cc4)cc3C(=O)N2C)O1,.,.,.,-3,.,.,.,.
O=C(Cn1nnc(-c2cccs2)n1)NCc1ccccc1,1,4,3,-1,16,56*,-3,-9
SMILES,PG9 binder,HSF1 inhib,GAA850 FXN act,SMARCA2 activ,AI-2 QS mod,HSP90 refold inh,HSP90 inh confirm,luciferase ctr
COc1ccc2nc(NC(=O)c3ccccc3F)sc2c1,-2,29,2,5,12,18*,38*,31*
CCn1cc(C(=O)NC2CCc3ccccc32)c(=O)c2ccc(C)nc21 (stereo unspecified),.,-6,.,.,23,27*,-3,-9
O=C(Nc1cccc(Cl)c1)c1ccc(=O)[nH]n1,-1,3,-1,3,21,-5,.,.
CC(=O)C1=C(O)C(=O)N(c2ccc(C(=O)O)cc2)C1c1ccccc1 (stereo unspecified),-2,0,-2,0,9,2,.,.
Cn1c2ccccc2c(=O)c2ccc(C#CC3(O)CCCCC3)cc21,0,-65*,-10,-1,38,59*,66*,65*
Cn1c(=O)c(=O)n(C)c2cc(S(=O)(=O)N3CCN(Cc4ccc(F)cc4)CC3)ccc21,.,.,.,0,.,.,.,.
c1ccc(OCCSc2nnnn2-c2ccccc2)cc1,1,46,2,6,6,4,.,.
c1ccc(NNC2=NCCS2)cc1,-7,-6,3,0,8,19*,14,-15
CC(=NCc1ccco1)c1c(C)[nH]n(-c2nc3ccccc3s2)c1=O,3,.,-9,-5,13,32*,50*,16*
O=C(CC1CS(=O)(=O)CC1CC(=O)Nc1ccc2c(c1)OCCO2)Nc1ccc2c(c1)OCCO2 (stereo unspecified),-1,-82*,-12,-5,14,59*,68*,62*
COc1ccc(OC)c(Nc2nc(-c3sc(N)nc3C)cs2)c1,-2,-9,1,5,13,26*,2,-7
CC(C)c1ccc([C@@H]2O[C@H](CCc3ccccc3)CC3=C2C(=O)OC(C)(C)O3)cc1,-1,.,.,-2,.,.,.,.
O=C(Nc1ccc2nc3n(c(=O)c2c1)CCCCC3)c1ccccc1[N+](=O)[O-],1,25,3,-1,25,-3,.,.
O=C(CSc1nc2ccccc2s1)N/N=C/c1ccccc1C(=O)O,-2,-63*,-9,-6,6,18*,8,8
O=C1OC(Nc2ncccn2)c2ccccc21 (stereo unspecified),-2,5,-2,-2,28,1,.,.
O=[N+]([O-])c1ccc(O)c(N=Cc2sc3ccccc3c2O)c1,-8,-32,1,-2,21,21*,-2,-10

# Bioassay records (PubChem)
